Drawing on ChEMBL document CHEMBL4808148, “HDAC6 screening dataset using tau-based substrate in an enzymatic assay yields selective inhibitors and activators” (2021), this text covers inhibition for 47 compounds.

Among all 5,600 compounds or so, about 390 (7%) showed an effect of 50% or more. The sample as a whole holds a higher share of strong results than the screen did.

This assay concerns the target T1, Protein deacetylase HDAC6 (Homo sapiens) (UniProt Q9UBN7).
T1 sequence (whole entry): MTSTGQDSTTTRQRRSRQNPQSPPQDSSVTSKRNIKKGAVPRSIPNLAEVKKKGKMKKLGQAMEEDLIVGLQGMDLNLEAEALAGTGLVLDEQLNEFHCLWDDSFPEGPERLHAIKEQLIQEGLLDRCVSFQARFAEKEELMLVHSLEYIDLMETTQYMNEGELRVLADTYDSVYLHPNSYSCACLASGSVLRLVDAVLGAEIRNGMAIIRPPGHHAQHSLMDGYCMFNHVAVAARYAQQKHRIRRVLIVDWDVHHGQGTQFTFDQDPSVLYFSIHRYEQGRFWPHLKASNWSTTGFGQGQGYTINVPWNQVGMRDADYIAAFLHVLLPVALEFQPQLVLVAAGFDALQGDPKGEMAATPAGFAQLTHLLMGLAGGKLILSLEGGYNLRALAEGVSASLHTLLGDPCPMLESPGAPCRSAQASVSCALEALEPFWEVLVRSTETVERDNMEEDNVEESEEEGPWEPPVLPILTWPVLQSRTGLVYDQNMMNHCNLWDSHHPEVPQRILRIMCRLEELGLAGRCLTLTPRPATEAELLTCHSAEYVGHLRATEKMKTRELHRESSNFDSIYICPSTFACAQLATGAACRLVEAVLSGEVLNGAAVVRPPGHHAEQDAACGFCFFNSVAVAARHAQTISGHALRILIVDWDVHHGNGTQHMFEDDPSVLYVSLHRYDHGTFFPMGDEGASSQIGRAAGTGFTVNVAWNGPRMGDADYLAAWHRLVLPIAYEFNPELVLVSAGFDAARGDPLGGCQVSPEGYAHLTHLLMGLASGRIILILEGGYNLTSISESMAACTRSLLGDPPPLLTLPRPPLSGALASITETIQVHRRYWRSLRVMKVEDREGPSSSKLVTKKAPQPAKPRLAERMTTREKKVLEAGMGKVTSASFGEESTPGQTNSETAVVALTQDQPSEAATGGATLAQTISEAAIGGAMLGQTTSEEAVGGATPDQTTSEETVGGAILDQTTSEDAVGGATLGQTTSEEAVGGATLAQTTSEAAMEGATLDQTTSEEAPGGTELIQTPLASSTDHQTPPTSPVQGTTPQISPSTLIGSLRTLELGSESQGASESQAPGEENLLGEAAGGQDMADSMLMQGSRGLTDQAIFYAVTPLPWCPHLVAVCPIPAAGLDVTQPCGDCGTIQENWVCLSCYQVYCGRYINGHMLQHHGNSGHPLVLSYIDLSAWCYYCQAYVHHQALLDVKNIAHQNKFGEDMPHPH
Particulars: at 10 µM.
For the compound `NC(C(=O)O)c1ccc(C(=O)O)c(C(=O)O)c1` (racemic), the inhibition was 1.97%.
As for `Clc1cc(Cl)c(OCC#CI)cc1Cl`, the inhibition came to 4.74%.
In the case of `COC(=O)Nc1ccc(-c2nc(N3CCOCC3)c3cnn(C4CCN(Cc5cccnc5)CC4)c3n2)cc1`, the inhibition is -1.91%.
For `Nc1ncnc2[nH]nc(Nc3ccc(F)cc3)c12` the value was 17.6%.
As to `COc1cc2c(cc1NS(=O)(=O)c1ccc(Br)cc1C)n(C)c(=O)n2C`, the inhibition is 19.4%.
For `O=C(O)CNC(=O)c1nc(Cl)c2ccccc2c1O` the value was -6.14%; for `CNNCc1ccc(C(=O)NC(C)C)cc1`, 4.33%; for `COc1cccc(NC(=O)/C=C/c2ccc(Cl)cc2)c1`, 99.9%.
Take `C[C@@H](NCc1cc(Br)cc2nc(O)c(O)nc12)P(=O)(O)O`: the inhibition turned out to be 7.12%.
For `Cc1nnsc1C(=O)Nc1ccc(-n2nc(C(F)(F)F)cc2C(F)(F)F)cc1` the value was 8.76%; for `Nc1ccn([C@@H]2O[C@H](CO)[C@@H](O)C2(F)F)c(=O)n1`, -4.87%; for `CCC(CC)(NC(=O)C(C)C)C(=O)N[C@@H](CCCNC(=N)N)C(=O)NC1(C(=O)NC(c2ccc(F)cc2)c2ccc(F)cc2)CCCC1`, 22%.
On to `CSc1ccc2c(c1)N(CCC1CCCCN1C)c1ccccc1S2` (configuration not stated), for which the inhibition was 21.9%.
As for `O=C(Nc1cc(-c2ccccc2)nn1-c1ccccc1F)c1ccc([N+](=O)[O-])cc1`, the inhibition was 73.6%.
Turning to `CC(=O)NC[C@H]1CN(c2ccc(-c3ccc(CNCc4cnn[nH]4)cc3)c(F)c2)C(=O)O1`, the inhibition was determined as 35.9%.
With `CN(C)C(=O)N[C@H]1CC[C@H](CCN2CCN(c3cccc(Cl)c3Cl)CC2)CC1`, the inhibition was 18.9%.
Turning to `COc1nccc(-c2c(-c3ccc(F)cc3)ncn2[C@H]2CC[C@H](O)CC2)n1`, the inhibition was determined as -0.9%.
`CNC(=O)CN(CCN(CCN(CC(=O)O)CC(=O)NC)CC(=O)O)CC(=O)O`: the inhibition came out at 17.5%.
For `Oc1ccc(/C=C/c2cc(O)cc(O)c2)cc1` the value was 97%.
On to `CN1C(=O)C(F)=C[C@]2(C)[C@H]3CC[C@]4(C)[C@@H](C(=O)NCc5nc6cccnc6[nH]5)CC[C@H]4[C@@H]3CC[C@@H]12`, for which the inhibition was determined as -0.34%.
`O=C(O)CCNc1cc(N2CCc3ccccc3CC2)nc(-c2cccnc2)n1`: the inhibition was -1.98%.
For `OC[C@H]1OC(O)[C@H](F)[C@@H](O)[C@H]1O` (some centres not stated) the value was -0.45%; for `C=CC(C)(C)c1cc(/C=C/C(=O)c2ccc(O)cc2)c(OC)cc1O`, 75.1%; for `N#C/C(=C\c1ccc(O)c(O)c1)C(=O)OCCc1cccs1`, 40.4%.
For the compound `CCNC(=O)N1CCN(CCCC(c2ccc(F)cc2)c2ccc(F)cc2)CC1`, the inhibition amounted to -5.99%.
Consider `COC(=O)CC1CC(c2ccc(O)cc2)=NO1` (configuration not stated), for which the inhibition amounted to 96.7%.
Turning to `C=C[C@@H]1C[C@]1(NC(=O)[C@@H]1C[C@@H]2CN1C(=O)[C@H](C(C)(C)C)NC(=O)O[C@@H]1C[C@H]1CCCCCc1nc3ccc(OC)cc3nc1O2)C(=O)NS(=O)(=O)C1CC1`, the inhibition came to 0.36%.
Take `O=C(COc1ccc(Cl)cc1)N1CCN(Cc2ccc3c(c2)OCO3)CC1`: the inhibition stood at 6.09%.
For `CCCCc1ccc2[nH]c(NC(=O)OC)nc2c1` the value was 48%.
On to `c1ccc(Cn2c(-c3ccc(OC[C@H](C4CCNCC4)n4c(-c5ccccc5)nc5ccccc54)cc3)nc3ccccc32)cc1`, for which the inhibition worked out at 5.68%.
For the compound `CC(C)NC(=O)N1CC[C@H](NC2=Nc3cc(F)ccc3N(CC(F)F)c3ccc(Cl)cc32)C1`, the inhibition was 29.2%.
For the compound `CCCn1c(=O)c2nc(-c3ccccc3)[nH]c2n(CCC)c1=O`, the inhibition was determined as -5.2%.
Under `COc1ccc(/C=C\CCCCOc2ccc(C(=O)c3cccc(C(=O)O)c3)cc2CCC(=O)O)cc1` stands -0.99%; under `C#Cc1cccc(Nc2ncnc3cc(OC)c(OCCCCCCC(=O)NO)cc23)c1`, 101%; under `CCCCOc1ccc(CC(=O)NO)cc1`, 73%.
Under `CC(C)N(CCC(=O)c1ccc2ccccc2c1)Cc1ccccc1` stands 59.8%; under `Cc1cc(C)c(/C=C2\C(=O)Nc3ccccc32)[nH]1`, 88.8%.
With `O=C(O)CCC(=O)c1ccc(-c2ccccc2)cc1`, the inhibition was 58.7%.
As to `Cc1ccc(-n2sc(=O)n(Cc3ccc(F)cc3)c2=O)cc1`, the inhibition amounted to 41.5%.
`CCOc1ccc(NC(C)=O)cc1`: the inhibition was -4.35%.
Turning to `Nc1nc(O)c2c(n1)NCC(CNc1ccc(C(=O)N[C@@H](CCC(=O)O)C(=O)O)cc1)N2` (some centres not stated), the inhibition is -7.59%.
Under `Fc1ccc(CN2CCC(Nc3ccc(C(F)(F)F)nn3)CC2)cc1F` stands 20.4%; under `O=C(O)c1cc(O)c2c(c1)[C@@H]([C@H]1c3cc(C(=O)O)cc(O)c3C(=O)c3c(O[C@H]4O[C@H](CO)[C@@H](O)[C@H](O)[C@H]4O)cccc31)c1cccc(O[C@H]3O[C@H](CO)[C@@H](O)[C@H](O)[C@H]3O)c1C2=O`, 17.7%; under `O=c1oc2ccccc2c(O)c1Cc1c(O)c2ccccc2oc1=O`, -8.39%.
For `CCN1CCCC1CNC(=O)c1cc(S(=O)(=O)CC)c(N)cc1OC` (configuration not stated), the inhibition is -7.98%.
Take `Cn1c(NCCN(CCO)CCCc2ccc([N+](=O)[O-])cc2)cc(=O)n(C)c1=O`: the inhibition amounted to 7.31%.
With `O=C(NCCCCCCNC(=O)ON=C1CCCCC1)ON=C1CCCCC1`, the inhibition is 40.7%.

Usually inhibition stands for the drop in the measured response relative to a control, in per cent.
